Laboratory results from PubChem BioAssay (Tox21).
Where “and” joins values, the source holds several entries; their conditions need not be identical. Equal entries are not always repeated. Records with an inconclusive call do not appear. Entries that show only a call come without a potency. Where a structure was tested more than once in an assay, its records may differ in their call. Calls of active or inactive are those of the source. Unless noted, the call rests on the fitted dose curve.

Experiments:
[1] = Nuclear factor erythroid 2-related factor 2/antioxidant responsive element (Nrf2/ARE) small molecule agonists: qHTS cell viability counter screen in human keratinocytes (AID 1919968; active means well fitted curve in the direction sought with a large enough effect in the repeat runs; an effect the other way counts as inactive or inconclusive; further: nearly all actives have a fitted effect of over 55% in size; further: potency means the concentration at half of the fitted maximal effect)
How it was run: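 CellTiter-Fluor fluorescence, read 1 h after reagent, gave viability in the same wells as the ARE-luciferase assay. KeratinoSens cells (1,500/well) had 23 h compound exposure at 37 C/5% CO2 following 5 h plating.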

[2] = Nuclear factor erythroid 2-related factor 2/antioxidant responsive element (Nrf2/ARE) small molecule agonists: luciferase reporter gene qHTS assay in human keratinocytes (AID 1919969); further: nearly all actives have a fitted effect of over 35% in size; further: potency means the concentration at half of the fitted maximal effect
[3] = target: Gonadotropin-releasing hormone receptor (Homo sapiens) (UniProt P30968); assay: Human gonadotropin-releasing hormone receptor (GnRHR) small molecule agonists, calcium flux assay in GnRHR-HEK293 cells (AID 1920063); further: nearly all actives have a fitted effect of over 35% in size
How it was run: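 Agonist mode: compounds at 15 concentrations, in triplicate, went onto calcium dye-loaded GnRHR-HEK293 cells. Intracellular calcium was then followed as 480/540 nm fluorescence at 1 s intervals over 3 min.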

[4] = target: KiSS-1 receptor (Homo sapiens) (UniProt Q969F8); assay: Human kisspeptin (KISS1R) small molecule agonists, calcium flux assay in KISS1R-HEK293 cells (AID 1920064; active means well fitted curve in the direction sought with a large enough effect in the repeat runs; an effect the other way counts as inactive or inconclusive)
How it was run: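 Agonist mode: intracellular calcium rise tracked at 1 s intervals over 3 min (480/540 nm) immediately after compound addition to dye-loaded KISS1R-HEK293 stable cells. Each compound tested at 15 concentrations in triplicate.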

[5] = G protein-coupled receptor (GPCR) small molecule agonists, calcium flux assay: HEK293 wild type cell line counter screen (AID 1920065)
How it was run: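 Calcium flux counter screen: compound added in agonist mode at 15 concentrations in triplicate to dye-loaded parental HEK293 cells. Fluorescence (480/540) read kinetically for 3 min; ATP served as positive control.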

[6] = p53 small molecule agonists, cell-based qHTS assay with rat liver microsomes (AID 1963578)
How it was run: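 Metabolic activation is supplied by rat liver microsomes with NADPH (each 0.5 mg/mL final). p53RE-bla cells incubate with compound 16 h at 37 C; reporter activity is measured by LiveBLAzer fluorescence.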

[7] = p53 small molecule agonists, cell-based qHTS assay with human liver microsomes: qHTS cell viability counter screen (AID 1963579); further: nearly all actives have a fitted effect of over 45% in size; further: potency means the concentration at half of the fitted maximal effect
How it was run: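 After the 460/530 nm beta-lactamase read, CellTiter-Glo was added to the same wells and luminescence measured after 30 min at room temperature, giving viability of p53RE-bla cells treated 16 h with compounds plus microsomes and NADPH.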

[8] = p53 small molecule agonists, cell-based qHTS assay with rat liver microsomes: qHTS cell viability counter screen (AID 1963580); further: nearly all actives have a fitted effect of over 45% in size; further: potency means the concentration at half of the fitted maximal effect
How it was run: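 After the beta-lactamase ratio was read, CellTiter-Glo was added to the same wells and luminescence measured at 30 min; cells had been treated 16 h at 37 C with compounds, rat liver microsomes and NADPH (0.5 mg/mL final each).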

[9] = p53 small molecule agonists, cell-based qHTS assay: qHTS cell viability counter screen (AID 1963581); further: nearly all actives have a fitted effect of over 45% in size; further: potency means the concentration at half of the fitted maximal effect
How it was run: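 Counter screen read by CellTiter-Glo luminescence (ATP content, 30 min at room temperature), run in the same wells as the beta-lactamase reporter read. HCT-116 p53RE-bla cells saw compounds for 16 h at 37 C.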

[10] = p53 small molecule agonists, cell-based qHTS assay (AID 1963582; active means well fitted activation curve with a large enough effect in the signal ratio in the repeat runs, not every such curve was filed as active; the % refers to the signal ratio)
How it was run: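 Read-out is beta-lactamase FRET fluorescence after 2 h at room temperature with LiveBLAzer B/G substrate. p53 response element-bla cells were treated 16 h at 37 C with compounds in DMSO, added 5 h after seeding.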

[11] = target: 5-hydroxytryptamine receptor 2A (Homo sapiens) (UniProt P28223); assay: 5-hydroxytryptamine receptor 2A (HTR2A) small molecule antagonists, cell-based qHTS assay (AID 1963586); further: nearly all actives have a fitted effect of over 45% in size
How it was run: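 CHO cells stably expressing human HTR2A were plated for 18 h at 37 C, then loaded with calcium dye for 1 h. Compounds were preincubated 5 min at room temperature before DOI (4 nM solution) was added. Kinetic fluorescence was read for 3 min.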

[12] = target: 5-hydroxytryptamine receptor 2A (Homo sapiens) (UniProt P28223); assay: 5-hydroxytryptamine receptor 2A (HTR2A) small molecule agonists, cell-based qHTS assay (AID 1963587); further: nearly all actives have a fitted effect of over 30% in size; further: potency means the concentration at half of the fitted maximal effect
How it was run: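 CHO cells stably expressing human HTR2A, plated 18 h, loaded with calcium dye 1 h at 37 C. Agonist mode: compounds added and intracellular calcium fluorescence recorded kinetically for 2 min at 1 sec intervals.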

[13] = target: Muscarinic acetylcholine receptor M1 (Homo sapiens) (UniProt P11229); assay: Cholinergic receptor muscarinic 1 (CHRM1) small molecule antagonists, cell-based qHTS assay (AID 1963588); further: nearly all actives have a fitted effect of over 40% in size
How it was run: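 Compounds were tested at 15 concentrations in three independent runs. Dye-loaded CHRM1-CHO cells were exposed 5 min at room temperature before stimulation by acetylcholine added at 50nM. Intracellular calcium was read kinetically on FDSS for 3 min.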

[14] = target: Muscarinic acetylcholine receptor M1 (Homo sapiens) (UniProt P11229); assay: Cholinergic receptor muscarinic 1 (CHRM1) small molecule agonists, cell-based qHTS assay (AID 1963589); further: nearly all actives have a fitted effect of over 35% in size
How it was run: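 Agonist-mode calcium-flux screen: compounds at 15 concentrations, three independent runs, were pin-transferred onto dye-loaded human CHRM1-CHO cells. Fluorescence was then recorded kinetically every second over minutes.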

[15] = cAMP Responsive Elements (CRE) small molecule agonists, cell-based qHTS assay (AID 1963590)
How it was run: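 Agonist mode: compound added to CRE-bla HEK 293T cells (2,000/well, 18 h after plating) for 3 h at 37 C/5% CO2. Reporter activity detected via FRET beta-lactamase substrate, 2 h room-temperature loading.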

[16] = cAMP Responsive Elements (CRE) small molecule antagonists, cell-based qHTS assay (AID 1963591; active means well fitted inhibition curve with a large enough effect in the signal ratio in the repeat runs, not every such curve was filed as active; the % refers to the signal ratio)
How it was run: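 Antagonist mode: compounds are added alongside the adenylyl cyclase activator NKH477 (0.25 uM final) to CRE-bla HEK293T cells for 3 h. LiveBLAzer FRET substrate, 2 h at room temperature, reports bla expression.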

[17] = target: Beta-2 adrenergic receptor (Homo sapiens) (UniProt P07550); assay: Adrenergic beta2 receptor (ADRB2) small molecule antagonists, cell-based qHTS assay (AID 1963592); further: nearly all actives have a fitted effect of over 50% in size; further: potency means the concentration at half of the fitted maximal effect
How it was run: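 Assay format: CHO-ADRB2 cells, 18-20hr seeding at 37C/5% CO2, then compound plus 1nM isoproterenol agonist mix for 0.5hr RT. Homogeneous time-resolved fluorescence cAMP detection after 1hr, expressed as 665/615 nm ratio.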

[18] = target: D(2) dopamine receptor (Homo sapiens) (UniProt P14416); assay: Dopamine D2 receptor (DRD2) small molecule agonists, cell-based qHTS assay (AID 1963594); further: nearly all actives have a fitted effect of over 35% in size
How it was run: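 HEK293 cells stably expressing human DRD2, pre-treated with PDE inhibitor Ro20-1724 (0.1 mM final) and compound 10 min at room temperature, then stimulated with NKH477 (200nM […]) for 30 min. cAMP read by HTRF (665/620 nm).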

[19] = target: D(2) dopamine receptor (Homo sapiens) (UniProt P14416); assay: Dopamine D2 receptor (DRD2) small molecule antagonists, cell-based qHTS assay (AID 1963595; active means well fitted inhibition curve with a large enough effect in the signal ratio in the repeat runs, with a control signal flat; the % refers to the signal ratio; further: potency means the concentration at half of the fitted maximal effect)
How it was run: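 Human DRD2 antagonist qHTS measuring cAMP by HTRF. The cells are exposed to compound for 10 min, then to NKH477 (200 nM) and quinpirole (12 nM) for 30 min at RT, with Ro20-1724 (0.1 mM) present throughout.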

[20] = target: Beta-2 adrenergic receptor (Homo sapiens) (UniProt P07550); assay: Adrenergic beta2 receptor (ADRB2) small molecule agonists, cell-based qHTS assay (AID 1963593);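 further: CHO cells stably overexpressing human ADRB2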
How it was run: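 CHO cells stably over-expressing ADRB2 were plated overnight at 37C, then dosed with compounds plus a stimulation mix containing 100uM IBMX and 25uM Ro-20-1724 for 0.5hr at room temperature. cAMP was measured by HTRF competition, 1hr.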

Sequence of KiSS-1 receptor (Homo sapiens) (Q969F8 whole entry, looked up): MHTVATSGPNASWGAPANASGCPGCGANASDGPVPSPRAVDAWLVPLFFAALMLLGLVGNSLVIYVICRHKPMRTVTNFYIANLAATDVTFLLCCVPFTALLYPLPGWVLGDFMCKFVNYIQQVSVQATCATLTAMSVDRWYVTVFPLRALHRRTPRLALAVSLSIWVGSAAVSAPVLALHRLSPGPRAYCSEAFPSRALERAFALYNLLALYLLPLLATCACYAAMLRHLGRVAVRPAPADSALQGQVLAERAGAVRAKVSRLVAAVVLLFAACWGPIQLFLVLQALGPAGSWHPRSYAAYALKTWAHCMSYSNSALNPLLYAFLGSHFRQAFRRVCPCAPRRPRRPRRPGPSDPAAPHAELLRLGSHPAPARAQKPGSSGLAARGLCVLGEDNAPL
Sequence of Gonadotropin-releasing hormone receptor (Homo sapiens) (P30968 whole entry, looked up): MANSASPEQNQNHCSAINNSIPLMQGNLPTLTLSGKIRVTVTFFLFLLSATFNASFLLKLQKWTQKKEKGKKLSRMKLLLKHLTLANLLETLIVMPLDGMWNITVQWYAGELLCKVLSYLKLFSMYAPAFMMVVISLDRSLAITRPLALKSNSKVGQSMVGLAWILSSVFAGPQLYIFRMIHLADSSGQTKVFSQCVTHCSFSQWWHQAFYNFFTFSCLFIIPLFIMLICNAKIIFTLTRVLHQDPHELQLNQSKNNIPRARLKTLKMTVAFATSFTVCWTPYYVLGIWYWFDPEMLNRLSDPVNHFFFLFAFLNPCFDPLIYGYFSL
Sequence of 5-hydroxytryptamine receptor 2A (Homo sapiens) (P28223 whole entry, looked up): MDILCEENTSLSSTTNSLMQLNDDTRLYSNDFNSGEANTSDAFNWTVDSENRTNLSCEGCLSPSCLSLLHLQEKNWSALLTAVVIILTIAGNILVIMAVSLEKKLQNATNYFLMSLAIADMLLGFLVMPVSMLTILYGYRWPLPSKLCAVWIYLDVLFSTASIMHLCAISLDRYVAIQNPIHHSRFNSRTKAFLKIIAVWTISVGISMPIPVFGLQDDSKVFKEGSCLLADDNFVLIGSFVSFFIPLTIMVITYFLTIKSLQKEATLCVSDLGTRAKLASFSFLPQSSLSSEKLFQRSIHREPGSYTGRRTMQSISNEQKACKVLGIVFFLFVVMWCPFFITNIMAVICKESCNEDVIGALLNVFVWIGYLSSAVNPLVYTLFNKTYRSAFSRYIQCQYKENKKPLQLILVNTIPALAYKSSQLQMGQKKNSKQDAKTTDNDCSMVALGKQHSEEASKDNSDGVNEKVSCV
Sequence of Muscarinic acetylcholine receptor M1 (Homo sapiens) (P11229 whole entry, looked up): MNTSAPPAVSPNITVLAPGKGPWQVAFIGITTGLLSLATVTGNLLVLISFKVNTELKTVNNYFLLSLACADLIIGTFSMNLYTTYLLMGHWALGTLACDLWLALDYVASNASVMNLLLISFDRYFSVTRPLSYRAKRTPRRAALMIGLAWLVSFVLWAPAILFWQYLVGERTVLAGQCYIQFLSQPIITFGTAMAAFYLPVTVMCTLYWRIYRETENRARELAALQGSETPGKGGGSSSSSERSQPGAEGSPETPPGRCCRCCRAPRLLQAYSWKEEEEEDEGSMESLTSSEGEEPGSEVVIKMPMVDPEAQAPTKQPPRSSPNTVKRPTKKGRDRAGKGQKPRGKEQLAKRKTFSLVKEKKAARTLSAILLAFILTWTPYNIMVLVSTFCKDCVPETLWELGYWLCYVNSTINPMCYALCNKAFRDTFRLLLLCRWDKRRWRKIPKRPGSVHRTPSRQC
Sequence of D(2) dopamine receptor (Homo sapiens) (P14416 whole entry, looked up): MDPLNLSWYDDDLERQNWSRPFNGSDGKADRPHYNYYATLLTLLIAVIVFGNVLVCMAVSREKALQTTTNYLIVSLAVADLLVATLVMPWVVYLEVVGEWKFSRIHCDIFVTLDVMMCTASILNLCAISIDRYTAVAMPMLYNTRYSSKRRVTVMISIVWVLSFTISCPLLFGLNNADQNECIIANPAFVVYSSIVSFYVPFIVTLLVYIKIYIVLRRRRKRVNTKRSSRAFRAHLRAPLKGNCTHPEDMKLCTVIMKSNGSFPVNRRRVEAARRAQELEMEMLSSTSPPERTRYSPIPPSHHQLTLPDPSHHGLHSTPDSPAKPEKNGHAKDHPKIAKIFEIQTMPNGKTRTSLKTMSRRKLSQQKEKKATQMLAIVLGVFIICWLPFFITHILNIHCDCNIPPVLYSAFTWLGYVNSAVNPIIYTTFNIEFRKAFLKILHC
Sequence of Beta-2 adrenergic receptor (Homo sapiens) (P07550 whole entry, looked up): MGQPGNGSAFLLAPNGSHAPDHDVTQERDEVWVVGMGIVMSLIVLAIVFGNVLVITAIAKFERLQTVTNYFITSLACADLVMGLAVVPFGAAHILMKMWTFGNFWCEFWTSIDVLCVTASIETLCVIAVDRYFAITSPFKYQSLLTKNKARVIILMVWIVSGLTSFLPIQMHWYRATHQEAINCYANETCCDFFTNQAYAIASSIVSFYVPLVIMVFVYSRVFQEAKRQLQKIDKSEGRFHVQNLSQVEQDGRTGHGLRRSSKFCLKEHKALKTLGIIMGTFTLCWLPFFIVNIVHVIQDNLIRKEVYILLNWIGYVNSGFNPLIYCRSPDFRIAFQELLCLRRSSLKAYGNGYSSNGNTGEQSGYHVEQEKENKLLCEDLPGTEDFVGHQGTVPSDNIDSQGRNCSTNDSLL

SMILES | Potency [1] | Potency [2] | Potency [3] | Potency [4] | Potency [5] | Potency [6] | Potency [7] | Potency [8] | Potency [9] | Potency [10] | Potency [11] | Potency [12] | Potency [13] | Potency [14] | Potency [15] | Potency [16] | Potency [17] | Potency [18] | Potency [19] | Potency [20]
CS(=O)(=O)NC(=O)c1cc(Oc2ccc(C(F)(F)F)cc2Cl)ccc1[N+](=O)[O-] | inactive | inactive | inactive | inactive | inactive | inactive | inactive | inactive | inactive | inactive | inactive | inactive | inactive | inactive | inactive | inactive | inactive | inactive | inactive | 
ClCc1ccccc1 | inactive | inactive | inactive | inactive | inactive | inactive | inactive | inactive | inactive | inactive | inactive | inactive | inactive |  | inactive | inactive | inactive | inactive | inactive | 
C[C@]12CC[C@H]3[C@@H](CC[C@@]45O[C@@H]4C(O)=C(C#N)C[C@]35C)[C@@H]1CC[C@@H]2O | inactive | 68.6 µM (active) and inactive | inactive | inactive | inactive | inactive | inactive | inactive | inactive |  | inactive | inactive | inactive | inactive |  |  | inactive | inactive | inactive | inactive
C=CCSSCC=C | inactive | inactive | inactive | inactive | inactive | inactive |  | inactive | inactive | inactive | inactive | inactive | inactive | inactive | inactive | inactive | inactive | inactive | inactive | inactive
c1ccc(CN2CCNCC2)cc1 | inactive | inactive | inactive | inactive | inactive | inactive | inactive | inactive | inactive |  |  | inactive | inactive | inactive | inactive | inactive | inactive |  | inactive | 
O=[N+]([O-])c1ccc(CBr)cc1 | inactive | inactive | inactive | inactive | inactive | inactive |  | inactive | inactive | inactive | inactive | inactive | inactive | inactive | inactive | inactive | inactive | inactive | inactive | 
CCCCCCCCCCCCCCCl | inactive | inactive | inactive | inactive | inactive | inactive | inactive | inactive | inactive | inactive | inactive | inactive | inactive | inactive | inactive | inactive | inactive | inactive | inactive | 
CCOC(=O)c1ccccc1C(=O)OCC | inactive | inactive | inactive | inactive | inactive | inactive |  | inactive | inactive | inactive | inactive | inactive | inactive | inactive | inactive |  | inactive | inactive | inactive | inactive
CCC(=O)O[C@@H]1C=C2CCC3C(CCC4(C)C3CC[C@@H]4OC(=O)CC)C2CC1 (some centres undefined) | inactive | inactive | inactive | inactive | inactive | inactive | inactive | inactive | inactive | inactive |  | inactive | inactive | inactive | inactive | inactive | inactive | inactive | inactive | inactive
COP(=O)(NC(C)=O)SC (centres undefined) | inactive | inactive | inactive | inactive | inactive | inactive | inactive | inactive | inactive |  | inactive | inactive | inactive |  | inactive | inactive | inactive | inactive |  | 
CC1(C)[C@H](C(=O)O[C@H](C#N)c2cccc(Oc3ccccc3)c2)[C@@H]1C=C(Br)Br | inactive | inactive | inactive | inactive | inactive | inactive | inactive | inactive |  | inactive | inactive | inactive | inactive | inactive |  | inactive | inactive | inactive | inactive | 
COP(=S)(OC)Oc1ccc(Sc2ccc(OP(=S)(OC)OC)cc2)cc1 | inactive | inactive | inactive | inactive | inactive |  | inactive | inactive | inactive | inactive | inactive | inactive | inactive | inactive | inactive | inactive | inactive | inactive |  | 
CC(=NC#N)N(C)Cc1ccc(Cl)nc1 | inactive | inactive | inactive | inactive | inactive | inactive | inactive | inactive | inactive | inactive | inactive |  | inactive | inactive | inactive | inactive | inactive | inactive | inactive | inactive
Oc1cc(Cl)ccc1Oc1ccc(Cl)cc1Cl | 22.2 µM (active) and 29.8 µM (active) | inactive | inactive | inactive | inactive | inactive | 16.6 µM (active) and inactive | 37.2 µM (active) and inactive | 26.3 µM (active) | inactive | inactive | 35.5 µM (active) | inactive | inactive |  |  | 52.6 µM (active) | inactive | 55.8 µM (active) | 
N#Cc1c(Cl)c(Cl)c(Cl)c(C#N)c1Cl | 2.68 µM (active) and 2.73 µM (active) | 950 nM (active) and 969 nM (active) | inactive | inactive | inactive | inactive |  | inactive | 18.2 µM (active) |  | inactive | inactive | inactive | inactive |  |  | inactive | inactive | 15.1 µM (active) and 4.86 µM (active) | 
